Rows were chosen to be rich in hits. Some 7.9% of all compounds tested hit in one or more screens of this group.
KB-3-1 cytotox: KB-3-1 parental cell cytotoxicity; 400,000 tested, 1.4% active; KB-3-1 viability, CellTiter-Glo ATP luminescence, 72 h; Potency, µM (top dose mostly 46.1 µM), most hits filed as cytotoxic; note: % is set by controls: 0 for no effect and ±100 for the full control effect; nearly all actives have a fitted effect of over 60% in size
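Viability of parental KB-3-1 cells, measured by CellTiter-Glo luminescence, followed a 72 h incubation at 37 °C with pinned compounds in phenol-red-free DMEM containing 10% FBS.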
SW480 rereplic: DNA re-replication induction in SW480 cells; SW480 DNA re-replication, Hoechst DNA content imaging, 48 h; Potency, µM (titrated, usually from 46.1 µM), inactives show at the top dose re-replication activation, hits mostly activators; AID 624297; 340,000 tested, 1.8% active; note: % of control where 0% means no effect; nearly all actives have a fitted effect of over 55% in size
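Compounds, transferred as 23 nL by pin tool, were incubated with cells for 48 hr; DNA content per nucleus was then quantified by Hoechst staining and fluorescence plate imaging.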
MCF10A rerep: inducers of DNA re-replication in MCF 10A breast cells. MCF 10A DNA re-replication, Hoechst nuclear intensity, 48 h. 350,000 tested, 2.9% active. AID 624296. Potency, µM (highest dose often 46.1 µM), inactives show top-dose activity, positive = re-replication, most hits filed as activators; note: % of control where 0% means no effect; nearly all actives have a fitted effect of over 50% in size
HT1080NT lethal: kills 2HG-producing HT-1080-NT fibrosarcoma cells | HT-1080-NT fibrosarcoma viability, CellTiter-Glo ATP luminescence, 48 h | Potency, µM (series often up to 46.1 µM), inactives show at the top dose activity, negative = less viability, most hits filed as cytotoxic | 360,000 tested, 1.6% active;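 note: NT is the 2HG producing partner of a matched IDH1 knockdown line; 0% = DMSO-treated cells and -100% = media-only wells without cells; nearly all actives have a fitted effect of over 55% in size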
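Read-out is CellTiter-Glo luminescence after 10 minutes at room temperature, following 48 hours' compound treatment of HT-1080-NT cells (750 cells/well, RPMI, 5% FBS, 37 degrees C).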
KB-V1 cytotox: kills drug-selected multidrug resistant KB-V1 cells | KB-V1 MDR cells viability, CellTiter-Glo, 72 h | Potency, µM (highest dose often 46.1 µM), usual class: cytotoxic | 400,000 tested, 3.4% active | AID 1347076; note: % is set by controls: 0 for no effect and ±100 for the full control effect; nearly all actives have a fitted effect of over 60% in size
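qHTS viability screen in drug-selected KB-V1 MDR cells: 72 h compound treatment at 37 degrees C, ATP luminescence end point.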
HT1080 IDH1KD tx: HT-1080 IDH1 knockdown cell toxicity (counter line); HT-1080 IDH1 knockdown viability, ATP luminescence, 48 h; Potency, µM (top dose mostly 46.1 µM), for inactives: at the top dose activity, negative = toxicity, actives largely listed as cytotoxic; 360,000 tested, 2% active;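 note: 0% = DMSO wells and -100% = cell-free medium wells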
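After a 2 h attachment period, IDH1KD HT-1080 cells took pin-transferred compound for 48 h at 37 °C; ATP-based luminescence after 10 min room-temperature reagent incubation reported viability.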
Starred values were filed as active, the others as inactive; i = inactive; ? = inconclusive; · = no result shown; ! = repeats disagree; [ ] = another dose, or the depositor's remark. Calls come from the whole dose curve; as a rule, active = well fitted curve in the direction sought with a large enough effect; inconclusive = small, poorly fitted or top-dose-only effect, or another doubt; inactive = no such curve, though single readings can be large; an effect the other way counts as inactive or inconclusive. Potency is the fitted concentration of half-maximal effect.

SMILES	KB-3-1 cytotox	SW480 rereplic	MCF10A rerep	HT1080NT lethal	KB-V1 cytotox	HT1080 IDH1KD tx
N#C/C(=N\Nc1ccc(S(=O)(=O)N2CCc3ccccc32)cc1)C(N)=S	?	1%	12%	10µM*	i	9.2µM*
CCOCCCNC(=O)CCCn1nc(C)n2c(cc3sccc32)c1=O	i	4%	-1%	-1%	i	4%
COC(=O)Cc1cc(=O)[nH]c(/N=C(\N)Nc2cccc(C)c2)n1	i	-2%	-3%	21%	i	18%
COc1ccc(-c2oc3ccc(-c4ccc5c(c4)OCO5)cc3c2-c2ccc(OC)nc2)cc1	i	-8%	-10%	3%	?	12%
Cc1ccc(F)cc1NC(=O)c1ccc(NS(=O)(=O)c2ccc(Br)s2)cc1	i	?	?	-2%	16µM*	6%
Cc1ccc(NC2=NCC(=O)N2Cc2cccs2)cc1C	i	-4%	?	-2%	i	-19%
CC(C)c1nnc(NC(=O)CC(C)c2ccccc2)s1 (stereo unspecified)	i	5%	-1%	-9%	i	-4%
O=C(/C=C/c1cccc([N+](=O)[O-])c1)NC(=S)Nc1cccc(NC(=O)c2ccccc2Cl)c1	16µM*	?	16%	?	?	?
Cc1nnsc1C(=O)NC1CCCc2c1cnn2-c1ccc(F)cc1F (stereo unspecified)	i	0%	18%	7.3µM*	?	-15%
CCOC(=O)c1ccc(NS(=O)(=O)c2ccc(SC)cc2)cc1	i	6%	23µM*	1%	23µM*	-11%
CCOc1ccc(Cl)cc1S(=O)(=O)N1CCN(c2ccc(F)cc2)CC1	i	?	?	-12%	i	-7%
COc1ccc(NC(=O)C(NC(=O)c2ccccc2)C(C)C)cc1 (stereo unspecified)	i	0%	6%	0%	21µM*	?
CCCCCCCCCCCCCCCC[n+]1ccc(/C=C/c2c(C)[nH]c3ccccc23)cc1	1.3µM*	·	·	·	i	·
COc1ccc(OC(C)C(=O)N(C)Cc2nc(-c3ccc(C)cc3)no2)cc1 (stereo unspecified)	i	2%	11%	-17%	?	-18%
O=C1C=CC2C(c3ccc4c(c3)OCO4)CC1N2Cc1ccccc1 (stereo unspecified)	9.2µM*	4%	?	-19%	?	-20%
C=CCn1c(=NC(=O)c2ccc(S(=O)(=O)N3CCc4ccccc4C3)cc2)sc2cc(S(N)(=O)=O)ccc21	i	?	9.2µM*	13µM*	?	21µM*
COc1ccc(CCNc2ncnc3sc(C)cc23)cc1OC	?	22%	?	?	?	-6%
Cc1n[nH]c(=O)c2c(NC(=O)COC(=O)COc3cccc(Br)c3)oc(C)c12	i	-25%	0%	-12%	i	-16%
CCc1nnc(NC(=O)CSc2ccc(-c3nc4ccc(C)cc4[nH]3)cn2)s1	i	0%	?	-1%	7.3µM*	4%
Cc1ccc(C(=O)Cc2ccccc2)c(O)c1	i	-8%	-31%	14%	i	12%
CCOC(=O)C1C(C(C)=O)=C(c2ccccc2)c2ccccc2N1S(=O)(=O)C(F)(F)F (stereo unspecified)	i	-37%	9%	4%	i	0%
CCc1cccc(CC)c1NC(=O)CN1C2CCCC1CC(NC(=O)Nc1cccc(OC)c1)C2 (stereo unspecified)	?	9%	12%	?	21µM*	?
COc1ccc(OC(C)C(=O)N(C)Cc2nc(-c3ccc(OC)cc3)no2)cc1 (stereo unspecified)	?	-18%	9%	?	18µM*	0%
O=C(c1ccc(F)cc1)c1cc2ccc(O)cc2oc1=O	i	?	10%	-8%	i	-18%
COc1ccc(/C=C/c2ccnc3ccccc23)cc1	i	·	·	·	i	·
SMILES	KB-3-1 cytotox	SW480 rereplic	MCF10A rerep	HT1080NT lethal	KB-V1 cytotox	HT1080 IDH1KD tx
Cc1ccc(S(=O)(=O)/N=C2\C=C(NS(=O)(=O)c3ccccc3)C(=O)c3ccccc32)cc1	i	99%	?	?	i	?
O=C(Nc1ccc(Cl)c([N+](=O)[O-])c1)c1ccc2c(c1)OCCO2	i	12%	10%	-4%	13µM*	-24%
Cc1cc(C(=O)CSc2nnc(-c3cccc(F)c3)n2N)c(C)n1Cc1ccc2c(c1)OCO2	?	-3%	5%	-4%	2.6µM*	-16%
COc1cc(/C=C2\SC(N3CCC(C)CC3)=NC2=O)ccc1O	i	1%	-14%	1%	i	-12%
COc1cccc(NC(=O)c2ccccc2Br)c1	i	-2%	12%	4%	i	6%
Cc1c(C(=O)/C=C/N(C)C)nnn1-c1ccc(Cl)cc1Cl	i	6%	?	-5%	i	-12%
O=C1C2C3C=CC(C3)C2C(=O)N1CCCCCCN1C(=O)C2C3C=CC(C3)C2C1=O (stereo unspecified)	?	-2%	11%	8%	18µM*	-2%
COc1ccc(OC)c(/C=N/NC(=O)CCN2CCN(C(c3ccccc3)c3ccccc3)CC2)c1	i	7%	15µM*	?	?	-28%
CCCc1nn(C)c(C(=O)Nc2ccc(Cl)cc2)c1Cl	i	-8%	-1%	-14%	i	3%
Cc1ccc(OCCN2C(=O)C(=O)c3cc(C)ccc32)cc1	?	13µM*	7.3µM*	-27%	?	?
CN1C[C@@H]2C(c3ccccc3)C3(c4ccccc4)CC2(C3)[C@H]1c1ccccc1 (stereo partly specified)	i	41%[9.22 µM]	-2%	4%	i	3%
COc1ccc(/C=C/c2nc3ccccc3n2Cc2ccccc2OC)cc1	?	?	16µM*	16µM*	?	16µM*
COc1ccc(C2=NOC(C(=O)N3CCOCC3)C2)cc1OC (stereo unspecified)	i	-2%	-3%	14%	i	5%

High-throughput results from PubChem BioAssay.
